Data taken from PubChem BioAssay (NCI).
About 83,000 compounds went through this panel and 20% of them were active in at least one assay; those are over-represented in the sample as a whole.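 Growth was measured after 48 h exposure to one concentration of compound in 96-well plates. Values under 10 count as active.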 Unmarked numbers belong to inactive results. Active and inactive are the calls of the source.

Key:
Test in all cases: NCI-60 one-dose screen, 48 h (100 = growth as untreated, 0 = no growth, -100 = all killed)
Settings in all cases: 10 µM
NCI-H23 lung = tested on: NCI-H23 lung
NCI-H226 lung = tested on: NCI-H226 lung
NCI-H322M lung = tested on: NCI-H322M lung
NCI-H460 lung = tested on: NCI-H460 lung
HOP-92 NSCLC = tested on: HOP-92 NSCLC
NCI-H522 lung = tested on: NCI-H522 lung
A549/ATCC NSCLC = tested on: A549/ATCC NSCLC
786-0 renal = tested on: 786-0 renal
COLO 205 colon = tested on: COLO 205 colon
DU-145 prostate = tested on: DU-145 prostate
K-562 leukemia = tested on: K-562 leukemia
MALME-3M melanoma = tested on: MALME-3M melanoma
MDA-MB-231 breast = tested on: MDA-MB-231 breast
RXF 393 renal = tested on: RXF 393 renal
SF-268 CNS = tested on: SF-268 CNS
SF-295 CNS = tested on: SF-295 CNS
SF-539 CNS = tested on: SF-539 CNS
UACC-257 melanoma = tested on: UACC-257 melanoma
M14 melanoma = tested on: M14 melanoma
HOP-62 NSCLC = tested on: HOP-62 NSCLC

SMILES | growth (NCI-H23 lung) | growth (NCI-H226 lung) | growth (NCI-H322M lung) | growth (NCI-H460 lung) | growth (HOP-92 NSCLC) | growth (NCI-H522 lung) | growth (A549/ATCC NSCLC) [%] | growth (786-0 renal) | growth (COLO 205 colon) | growth (DU-145 prostate) | growth (K-562 leukemia) | growth (MALME-3M melanoma) | growth (MDA-MB-231 breast) | growth (RXF 393 renal) [%] | growth (SF-268 CNS) | growth (SF-295 CNS) | growth (SF-539 CNS) | growth (UACC-257 melanoma) [%] | growth (M14 melanoma) | growth (HOP-62 NSCLC) [%]
Nc1ccccc1NC(=O)CCCCCCC(=O)Nc1ccc2c(c1)/C(=C/c1ccc[nH]1)C(=O)N2 | 60.7% | 45.5% | 40.6% | 27.5% | 8.25% (active) | 11.7% | 47 | 38.2% | 79.4% | 28.7% | 46.8% | 20% | 55.5% | 21.2 | 23.3% | 49.9% | 17% | 63.5 | 50.4% | –
CC(=O)Nc1ccc(Sc2ccc(NC(C)=O)cc2)cc1 | 94.1% | 101% | 110% | 105% | 83.1% | 75.7% | 80 | 94% | 101% | 102% | 96.2% | 102% | 100% | 109 | 102% | 102% | 92% | 94.4 | 98.2% | –
Cc1cc(C(C)(C)CC(C)(C)C)ccc1OCCOCC[N+](C)(C)Cc1ccccc1 | -20% (active) | -18% (active) | 20.6% | -72.2% (active) | -72.5% (active) | -50.1% (active) | 36.7 | -19.4% (active) | -81.6% (active) | 22.4% | -53.8% (active) | -35.5% (active) | -67.7% (active) | – | -69.7% (active) | -14.3% (active) | -82.6% (active) | 22.9 | -83.2% (active) | –
COc1cc(Cn2c(-c3ccccc3)cc3c2-c2oncc2CC3)cc(OC)c1 | 23.7% | – | 8.6% (active) | -0.835% (active) | 48.8% | -17.2% (active) | 23.3 | 37.6% | – | 0.266% (active) | 9.87% (active) | – | 5.37% (active) | 33.7 | 30.6% | -1.16% (active) | -11.9% (active) | 55.4 | 0.789% (active) | 60.5
Nc1cc(O)cc(O)c1 | 93.9% | – | 104% | 106% | 93.4% | 94% | 106 | 93.9% | 102% | 103% | 99.5% | 97.5% | 93.9% | 120 | 100% | 94.9% | 92.1% | 108 | 100% | 88.1
CS(=O)(=O)Nc1ccc(OCc2nnc(-c3ccc(Cl)cc3)o2)c(F)c1 | 93.6% | – | 109% | 98.9% | 88.3% | 94.8% | 90.2 | 89.4% | 110% | 101% | 100% | 111% | 85.7% | 108 | 98.9% | 94.1% | 85.1% | 99.6 | 99.3% | 87.2
COc1ccc(-c2nc(SCC(=O)c3ccc(Br)cc3)[nH]c(=O)c2C#N)cc1 | 106% | – | 97.3% | 108% | 85.9% | 95.4% | 99.6 | 89.9% | 119% | 103% | 96.1% | – | 105% | 106 | 96.2% | 100% | 111% | 111 | 98.5% | 101
O=CNc1c(Cl)cc2c(c1Cl)Cc1cc([N+](=O)[O-])ccc1-2 | 58.3% | – | 78% | 31.4% | 60.6% | 44.7% | 38.4 | 109% | 34.4% | 79.1% | 16.4% | – | 63.6% | 96.9 | 78.8% | 77.3% | 67.9% | 72.6 | 28.7% | 67.6
